In the library only some 4% were active in any assay of this set; here they are far more common.
PAX8 inh HTS: lowers PAX8-driven luciferase in RMG-I cells | AID 652154 | RMG-I TPO-luciferase reporter, SteadyGlo, 24 h | 360,000 compounds, 1.2% hits | inhibition, % at 12.6 µM;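 active = mean replicate inhibition at least 60% with every replicate also reaching 60%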;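 note: luciferase light reporting Pax8 driven TPO promoter activity; plate controls were median of neutral control wells for no effect and mitoxantrone controls for full effect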
esBAF inh: SWI/SNF esBAF complex inhibition; mouse ES cells, Bmi1-luciferase knock-in reporter, 24 h; 100% = twice the neutral-well signal; 350,000 compounds, 2% hits; reporter increase, % at 12.5 µM; in the data active = activation above about 40%;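 note: 0% = median of the plate's neutral control wells and 100% = double that signal; a rise in the Bmi1 reporter signal indicates esBAF inhibition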
EWS-Fli inh: EWS/Fli transcriptional activity inhibition; A673 NR0B1-luciferase reporter, viability-normalised; 350,000 compounds, 0.67% hits; inhibition, % at 12.6 µM;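 active = mean inhibition of at least 50% after viability correction, with every replicate also passing that limit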;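 note: firefly luciferase signal divided by Alamar Blue viability fluorescence both relative to DMSO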
Wnt bcat act: activators of Wnt/beta-catenin signaling; Wnt/beta-catenin reporter cell assay, activator, plate reader; activation, % at 9.35 µM; 300,000 compounds, 1.2% hits; in the data active = activation above about 30%, passing the limit was not always enough;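 note: 0% = neutral control wells and 100% = positive control wells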
MITF act: increases MITF-driven TRPM1 promoter luciferase signal; SK-MEL-5 TRPM1-promoter luciferase, 24 h; % of positive control, neutral wells = 0; activation, % at 12.5 µM; 300,000 compounds, 0.75% hits;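 active = mean activation of at least 80% with every replicate also reaching 80%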;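 note: 0% = neutral control wells and 100% = parthenolide positive control wells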
TRPM1 prom inh: inhibitors of MITF-driven TRPM1 promoter in melanoma cells. SK-MEL-5 TRPM1 promoter luciferase, 24 h. inhibition, % at 12.5 µM. 330,000 compounds, 0.83% hits. AID 488899;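 active = mean inhibition across replicates of 60% or more, whatever share of single replicates reaches that level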
* marks the source's active call; other numbers are inactive results; ? = inconclusive; nt = no result shown.

SMILES	PAX8 inh HTS	esBAF inh	EWS-Fli inh	Wnt bcat act	MITF act	TRPM1 prom inh
O=C(OCC(=O)N1CCCCC1)c1c[nH]c2ccccc12	-137	35	-54	27	94*	-90
c1ccc(-c2nnsc2Sc2ccccn2)cc1	-71	54*	-38	36*	48	-46
O=C(Cn1c(=O)oc2ccccc21)Nc1ccc2c(c1)OCCO2	-25	12	nt	14	nt	-4
O=C(N/N=C/c1ccc(Br)cc1)c1ccc(F)cc1	-23	nt	nt	2	8	-6
COc1cccc(-c2ccc([C@@H]3[C@@H](C#N)N(C(=O)c4ccccn4)[C@@H]3CO)cc2)c1	8	-8	1	nt	nt	nt
C/C(=N/NC(=O)c1nnn(-c2nonc2N)c1-c1ccccc1)c1ccc2c(c1)OCO2	-9	-8	-11	-1	2	0
C[C@H](CO)N1C[C@H](C)[C@@H](CN(C)Cc2ccc(F)cc2)Oc2ncc(-c3ccncc3)cc2C1=O	nt	-1	-2	nt	nt	nt
COc1cc(/C=C2\COC/C(=C\c3ccc(O)c(OC)c3)C2=O)ccc1O	53	nt	77*	-4	nt	79*
COc1ccccc1C(=O)COC(=O)c1ccccc1O	5	?	13	9	0	4
COc1cc(NC(=O)c2cccs2)c(C(=O)OCC(=O)c2cc(C)n(-c3ccccc3)c2C)cc1OC	23	-1	nt	nt	-65	64*
COc1cc(/C=N/NC(=S)NC2CC3CC2C2C=CCC32)ccc1O (centres undefined)	1	48*	-2	20	nt	-19
C[C@@H]1CN([C@@H](C)CO)C(=O)c2cc(NS(=O)(=O)c3ccccc3)ccc2O[C@@H]1CN(C)CC1CCCCC1	-7	-2	16	nt	nt	nt
Cn1c(NCc2ccc(Cl)cc2)nc2ccccc21	-163	71*	-97	8	45	-44
COc1n[nH]c(C(=O)Nc2nc3ccccc3s2)c1[N+](=O)[O-]	-73	nt	-22	53*	-12	15
Nc1ccc(-c2nc3ccc([N+](=O)[O-])cc3[nH]2)cc1	-19	nt	-97	59*	10	-8
C[C@@H]1CCCCO[C@H](CN(C)Cc2ccc(Cl)c(Cl)c2)[C@@H](C)CN([C@@H](C)CO)C(=O)c2cc(NS(=O)(=O)c3ccccc3)ccc2O1	103*	2	19	nt	nt	nt
C/C(=N\Nc1cccc2cccnc12)c1ccc[nH]1	-52	47*	-11	42*	48	-48
CCCCn1c(=N)n(CC(=O)c2ccc(OC)cc2)c2ccccc21	0	nt	22	2	nt	nt
Cc1cc(/C=N/NC(N)=S)c(C)n1-c1ccc(Cl)c(Cl)c1	4	nt	6	4	-29	29
CCOC(=O)C(C(=O)OCC)C1N=C(N)N=C2Oc3ccccc3N21 (centres undefined)	nt	89*	nt	nt	33	-33
CCN(CC)S(=O)(=O)c1ccc(NS(=O)(=O)c2cccc(C)c2)cc1	2	5	nt	39*	1	-3
C[C@H](NC(=O)C[C@H]1C[C@@H]2c3cc(NC(=O)NC4CCCCC4)ccc3O[C@@H]2[C@H](CO)O1)c1ccccc1	-11	0	-3	nt	nt	nt
O=C(C[C@H]1C[C@H]2c3cc(NC(=O)Cc4ccncc4)ccc3O[C@H]2[C@H](CO)O1)NCc1cc(F)ccc1F	6	15	24	nt	nt	nt
COc1ccc(CN(C)C[C@H]2OCCCC[C@@H](C)Oc3ccc(NS(=O)(=O)c4ccc(C)cc4)cc3C(=O)N([C@H](C)CO)C[C@@H]2C)cc1	-2	0	-8	nt	nt	nt
N/C(=N\C(=S)Nc1ccc2c(c1)OCO2)c1ccccc1	-289	64*	-99	5	nt	nt
SMILES	PAX8 inh HTS	esBAF inh	EWS-Fli inh	Wnt bcat act	MITF act	TRPM1 prom inh
O=C(C1CCCC1)N1CC2(C1)[C@@H](c1ccccc1)[C@H](CO)N2Cc1ccc(Cl)cc1	-15	nt	-1	nt	nt	nt
O=c1c2c3c(sc2nc(NCCO)n1Cc1ccco1)CCCCC3	-53	80*	-27	1	28	-30
Cc1ccc(CN(C)C(=O)c2cc(COc3ccc(F)cc3Cl)on2)o1	20	60*	-36	6	30	-26
CC(=O)Cc1nsc(NC(=O)c2cccc(F)c2)n1	-67	61*	-14	nt	18	-13
Cc1ccc(-c2nc3ccccc3n2C)o1	nt	nt	nt	nt	32	-32
COc1cc(C=NN=c2sc3ccccc3n2C)ccc1OCCO	-188	nt	-158	34*	nt	nt
CN(C)C(=O)[C@@H]1[C@@H](CO)[C@@H]2Cn3c(ccc(-c4ccncc4)c3=O)[C@H]1N2CC1CC1	nt	2	1	nt	nt	nt
O=C(c1ccccc1)N1CCN(CC(O)COc2cccc3ccccc23)CC1 (centres undefined)	31	-2	17	2	nt	9
C(=N\n1cnnc1)/c1cccc(OCCOc2ccccc2)c1	nt	35	nt	nt	22	-17
CO[C@@H]1CN(C)C(=O)c2cc(NC(=O)NC(C)C)ccc2OC[C@H](C)N(Cc2cncnc2)C[C@@H]1C	-6	3	-2	nt	nt	nt
Cc1ccc(NC(=O)c2ccc([N+](=O)[O-])s2)cc1S(=O)(=O)N1CCOCC1	101*	-27	38	-2	-91	92*
O=C(NCCc1ccccc1)c1coc(=O)c(Br)c1	65*	-6	23	21	-7	-4
CC(C)NC(=O)Nc1ccc2c(c1)C(=O)N([C@@H](C)CO)C[C@@H](C)[C@@H](CN(C)C(=O)CCC(F)(F)F)OCCCC[C@@H](C)O2	10	nt	nt	nt	nt	nt
Cc1ccc(S(=O)(=O)Nc2cccc3c2O[C@H](CN(C)S(=O)(=O)c2ccc(C)cc2)[C@H](C)CN([C@H](C)CO)C3=O)cc1	17	1	-2	nt	nt	nt
O=S(=O)(Nc1cccc2cccnc12)c1ccccc1	105*	3	70*	4	-89	90*
CC(=O)Nc1nc(C)c(-c2csc(Nc3cccc(C(C)=O)c3)n2)s1	13	-10	-2	2	-63	65*
C[C@H]1CN([C@@H](C)CO)C(=O)c2c(c3ccccc3n2C)-c2ccccc2CO[C@@H]1CN(C)C(=O)Nc1ccccc1	nt	-1	-4	nt	nt	nt
CCOc1ccc2nc(SCC(=O)c3ccccc3)sc2c1	nt	47*	-35	8	60	-62
O=C(C[C@H]1C[C@@H]2c3cc(NC(=O)C4CCOCC4)ccc3O[C@@H]2[C@H](CO)O1)NCc1ccc2c(c1)OCO2	9	-7	0	nt	nt	nt
Cc1ccc(-c2nc(-c3ccncc3)no2)c(Cl)c1	-34	-33	56*	10	nt	-10
Cc1ccc(S(=O)(=O)N(C)C[C@H]2Oc3c(NC(=O)C4CCOCC4)cccc3C(=O)N([C@@H](C)CO)C[C@H]2C)cc1	-8	3	-3	nt	nt	nt
C[C@H]1CN([C@@H](C)CO)S(=O)(=O)c2ccc(C#Cc3ccccc3F)cc2O[C@H]1CN(C)C(=O)Cc1ccccc1	7	11	14	nt	nt	nt
Cc1ccc(S(=O)(=O)Nc2ccc3c(c2)C(=O)N([C@H](C)CO)C[C@H](C)[C@H](CN(C)Cc2ccc(C(F)(F)F)cc2)OCCCC[C@@H](C)O3)cc1	25	0	1	nt	nt	nt
CC(=O)Nc1ccc(Nc2nc(-c3sc(NC(C)=O)nc3C)cs2)cc1	18	0	6	1	nt	19
COc1cccc(-c2noc(-c3ccc(Cl)nc3)n2)c1	-72	nt	-87	-1	50	-51
C[C@H]1CN([C@@H](C)CO)C(=O)c2cc(NC(=O)Cc3ccccc3)ccc2O[C@@H]1CN(C)Cc1ccc(C(F)(F)F)cc1	67*	-5	-1	nt	nt	nt
